# Laboratory results as given in article PMC8384837, “Expanding the binding specificity for RNA recognition by a PUF domain”.
# Tests used:
# Experiment in all cases: yeast three-hybrid, YBZ-1, SC-Leu-His + 0.5 mM 3-AT, 4 days
# Conditions in all cases: tags: N-Gal4 AD-HA kept; label: inside an RPR1-promoter hybrid RNA with tandem MS2 sites; ssRNA
# PUM1 PUF domain R1-GFE = PUM1 PUF domain R1-GFE (Homo sapiens, UniProt Q14671 828-1176, S863G;R864F;Q867E)
# Method in brief: (§1)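 The interaction score is the logarithmic change in variant frequency from input to selection. It uses log2, with a pseudocount of 1 for absent variants, and frequencies came from PCR-amplified, Illumina-sequenced repeat regions. The libraries were Pumilio-1 PUF domains randomized at the three base-contacting residues per repeat, co-expressed with matching RNA elements in strain YBZ-1 (LexA–MS2 coat fusion, HIS3 reporter). Plating lasted four days on SC-Leu (input) or SC-Leu-His + 0.5 mM 3-AT (selection).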
# PUM1 PUF domain R5-VNR = PUM1 PUF domain R5-VNR (Homo sapiens, UniProt Q14671 828-1176, C1007V;R1008N;Q1011R)
# Method in brief: as §1
# PUM1 PUF domain R8-KKK = PUM1 PUF domain R8-KKK (Homo sapiens, UniProt Q14671 828-1176, N1122K;Y1123K;Q1126K)
# Chain of PUM1 PUF domain R8-KKK (Q14671 828-1176 N1122K/Y1123K/Q1126K): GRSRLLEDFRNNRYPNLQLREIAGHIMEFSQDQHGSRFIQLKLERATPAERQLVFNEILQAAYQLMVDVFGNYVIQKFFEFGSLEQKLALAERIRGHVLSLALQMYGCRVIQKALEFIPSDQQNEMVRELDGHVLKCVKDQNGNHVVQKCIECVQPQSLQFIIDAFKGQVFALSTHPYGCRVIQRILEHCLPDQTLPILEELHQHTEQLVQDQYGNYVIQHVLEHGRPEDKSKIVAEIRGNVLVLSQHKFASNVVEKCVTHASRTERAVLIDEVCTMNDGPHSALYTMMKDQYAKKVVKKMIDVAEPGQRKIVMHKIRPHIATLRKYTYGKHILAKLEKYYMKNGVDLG
# Method in brief: as §1
# PUM1 PUF domain R8-KWF = PUM1 PUF domain R8-KWF (Homo sapiens, UniProt Q14671 828-1176, N1122K;Y1123W;Q1126F)
# Method in brief: as §1
# PUM1 PUF domain R8-PYF = PUM1 PUF domain R8-PYF (Homo sapiens, UniProt Q14671 828-1176, N1122P;Q1126F)
# Method in brief: as §1
# PUM1 PUF domain R3-LSA = PUM1 PUF domain R3-LSA (Homo sapiens, UniProt Q14671 828-1176, C935L;R936S;Q939A)
# Chain of PUM1 PUF domain R3-LSA (Q14671 828-1176 C935L/R936S/Q939A): as the sequence (Q14671 828-1176 N1122K/Y1123K/Q1126K) above, with C108L, R109S, Q112A, K295N, K296Y, K299Q counted along it
# Method in brief: as §1
# PUM1 PUF domain R3-RTM = PUM1 PUF domain R3-RTM (Homo sapiens, UniProt Q14671 828-1176, C935R;R936T;Q939M)
# Method in brief: as §1
# PUM1 PUF domain R3-EWA = PUM1 PUF domain R3-EWA (Homo sapiens, UniProt Q14671 828-1176, C935E;R936W;Q939A)
# Chain of PUM1 PUF domain R3-EWA (Q14671 828-1176 C935E/R936W/Q939A): as the sequence (Q14671 828-1176 N1122K/Y1123K/Q1126K) above, with C108E, R109W, Q112A, K295N, K296Y, K299Q counted along it
# Method in brief: as §1
# PUM1 PUF domain R4-MRG = PUM1 PUF domain R4-MRG (Homo sapiens, UniProt Q14671 828-1176, N971M;H972R;Q975G)
# Chain of PUM1 PUF domain R4-MRG (Q14671 828-1176 N971M/H972R/Q975G): as the sequence (Q14671 828-1176 N1122K/Y1123K/Q1126K) above, with N144M, H145R, Q148G, K295N, K296Y, K299Q counted along it
# Method in brief: as §1
# PUM1 PUF domain R4-ARR = PUM1 PUF domain R4-ARR (Homo sapiens, UniProt Q14671 828-1176, N971A;H972R;Q975R)
# Chain of PUM1 PUF domain R4-ARR (Q14671 828-1176 N971A/H972R/Q975R): as the sequence (Q14671 828-1176 N1122K/Y1123K/Q1126K) above, with N144A, H145R, Q148R, K295N, K296Y, K299Q counted along it
# Method in brief: as §1
# PUM1 PUF domain R4-DFC = PUM1 PUF domain R4-DFC (Homo sapiens, UniProt Q14671 828-1176, N971D;H972F;Q975C)
# Chain of PUM1 PUF domain R4-DFC (Q14671 828-1176 N971D/H972F/Q975C): as the sequence (Q14671 828-1176 N1122K/Y1123K/Q1126K) above, with N144D, H145F, Q148C, K295N, K296Y, K299Q counted along it
# Method in brief: as §1
# PUM1 PUF domain R4-SPG = PUM1 PUF domain R4-SPG (Homo sapiens, UniProt Q14671 828-1176, N971S;H972P;Q975G)
# Chain of PUM1 PUF domain R4-SPG (Q14671 828-1176 N971S/H972P/Q975G): as the sequence (Q14671 828-1176 N1122K/Y1123K/Q1126K) above, with N144S, H145P, Q148G, K295N, K296Y, K299Q counted along it
# Method in brief: as §1
# PUM1 PUF domain R4-RYP = PUM1 PUF domain R4-RYP (Homo sapiens, UniProt Q14671 828-1176, N971R;H972Y;Q975P)
# Chain of PUM1 PUF domain R4-RYP (Q14671 828-1176 N971R/H972Y/Q975P): as the sequence (Q14671 828-1176 N1122K/Y1123K/Q1126K) above, with N144R, H145Y, Q148P, K295N, K296Y, K299Q counted along it
# Method in brief: as §1
# PUM1 PUF domain R3-VRY = PUM1 PUF domain R3-VRY (Homo sapiens, UniProt Q14671 828-1176, C935V;Q939Y)
# Chain of PUM1 PUF domain R3-VRY (Q14671 828-1176 C935V/Q939Y): as the sequence (Q14671 828-1176 N1122K/Y1123K/Q1126K) above, with C108V, Q112Y, K295N, K296Y, K299Q counted along it
# Method in brief: as §1
# PUM1 PUF domain R8-KWS = PUM1 PUF domain R8-KWS (Homo sapiens, UniProt Q14671 828-1176, N1122K;Y1123W;Q1126S)
# Chain of PUM1 PUF domain R8-KWS (Q14671 828-1176 N1122K/Y1123W/Q1126S): as the sequence (Q14671 828-1176 N1122K/Y1123K/Q1126K) above, with K296W, K299S counted along it
# Method in brief: as §1
# PUM1 PUF domain R5-THL = PUM1 PUF domain R5-THL (Homo sapiens, UniProt Q14671 828-1176, C1007T;R1008H;Q1011L)
# Chain of PUM1 PUF domain R5-THL (Q14671 828-1176 C1007T/R1008H/Q1011L): as the sequence (Q14671 828-1176 N1122K/Y1123K/Q1126K) above, with C180T, R181H, Q184L, K295N, K296Y, K299Q counted along it
# Method in brief: as §1
# PUM1 PUF domain R6-FRV = target: T1, PUM1 PUF domain R6-FRV (Homo sapiens, UniProt Q14671 828-1176, N1043F;Y1044R;Q1047V)
# T1 sequence: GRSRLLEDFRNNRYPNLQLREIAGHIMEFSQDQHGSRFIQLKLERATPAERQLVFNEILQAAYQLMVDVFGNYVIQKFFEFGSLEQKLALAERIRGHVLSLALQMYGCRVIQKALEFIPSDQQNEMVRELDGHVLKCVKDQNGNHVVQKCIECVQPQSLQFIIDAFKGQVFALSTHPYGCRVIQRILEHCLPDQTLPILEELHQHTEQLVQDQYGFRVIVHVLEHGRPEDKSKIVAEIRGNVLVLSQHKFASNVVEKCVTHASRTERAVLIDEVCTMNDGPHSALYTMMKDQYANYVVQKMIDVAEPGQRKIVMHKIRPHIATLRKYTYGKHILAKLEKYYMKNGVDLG
# Method in brief: as §1
# PUM1 PUF domain R5-GQC = PUM1 PUF domain R5-GQC (Homo sapiens, UniProt Q14671 828-1176, C1007G;R1008Q;Q1011C)
# Method in brief: as §1
# PUM1 PUF domain R5-PHS = PUM1 PUF domain R5-PHS (Homo sapiens, UniProt Q14671 828-1176, C1007P;R1008H;Q1011S)
# Method in brief: as §1
# PUM1 PUF domain R4-SNQ = PUM1 PUF domain R4-SNQ (Homo sapiens, UniProt Q14671 828-1176, N971S;H972N)
# Chain of PUM1 PUF domain R4-SNQ (Q14671 828-1176 N971S/H972N): as the sequence (Q14671 828-1176 N1122K/Y1123K/Q1126K) above, with N144S, H145N, K295N, K296Y, K299Q counted along it
# Method in brief: as §1
sequence,measurement,setting,value
GGCUAGAACUAGUGGAUCCCCCGGCGCCCGGCGGCUCGAGCCCGGGUAAGUGUAAAUGGUCUGCAUGCCGCCGGGCGCCAUGCCUGCAGGUCGACUCUAGAAAACAUG,binding signal,PUM1 PUF domain R1-GFE,4.79 log2 enrichment (interaction score)
GGCUAGAACUAGUGGAUCCCCCGGCGCCCGGCGGCUCGAGCCCGGGUAAGUGUUAAUAGUCUGCAUGCCGCCGGGCGCCAUGCCUGCAGGUCGACUCUAGAAAACAUG,binding signal,PUM1 PUF domain R5-VNR,2.69 log2 enrichment (interaction score)
GGCUAGAACUAGUGGAUCCCCCGGCGCCCGGCGGCUCGAGCCCGGGUAAGCGUAAAUAGUCUGCAUGCCGCCGGGCGCCAUGCCUGCAGGUCGACUCUAGAAAACAUG,binding signal,PUM1 PUF domain R8-KKK,3.81 log2 enrichment (interaction score)
same,binding signal,PUM1 PUF domain R8-KWF,4.32 log2 enrichment (interaction score)
same,binding signal,PUM1 PUF domain R8-PYF,5.02 log2 enrichment (interaction score)
GGCUAGAACUAGUGGAUCCCCCGGCGCCCGGCGGCUCGAGCCCGGGUAAGUGUAAUUAGUCUGCAUGCCGCCGGGCGCCAUGCCUGCAGGUCGACUCUAGAAAACAUG,binding signal,PUM1 PUF domain R3-LSA,2.8 log2 enrichment (interaction score)
same,binding signal,PUM1 PUF domain R3-RTM,2.52 log2 enrichment (interaction score)
same,binding signal,PUM1 PUF domain R3-EWA,4.15 log2 enrichment (interaction score)
GGCUAGAACUAGUGGAUCCCCCGGCGCCCGGCGGCUCGAGCCCGGGUAAGUGUACAUAGUCUGCAUGCCGCCGGGCGCCAUGCCUGCAGGUCGACUCUAGAAAACAUG,binding signal,PUM1 PUF domain R4-MRG,1.34 log2 enrichment (interaction score)
same,binding signal,PUM1 PUF domain R4-ARR,2.99 log2 enrichment (interaction score)
same,binding signal,PUM1 PUF domain R4-DFC,5.67 log2 enrichment (interaction score)
same,binding signal,PUM1 PUF domain R4-SPG,2.11 log2 enrichment (interaction score)
GGCUAGAACUAGUGGAUCCCCCGGCGCCCGGCGGCUCGAGCCCGGGUAAGUGUAAGUAGUCUGCAUGCCGCCGGGCGCCAUGCCUGCAGGUCGACUCUAGAAAACAUG,binding signal,PUM1 PUF domain R3-LSA,4.84 log2 enrichment (interaction score)
same,binding signal,PUM1 PUF domain R3-EWA,4.37 log2 enrichment (interaction score)
GGCUAGAACUAGUGGAUCCCCCGGCGCCCGGCGGCUCGAGCCCGGGUAAGUGUAAAUAGUCUGCAUGCCGCCGGGCGCCAUGCCUGCAGGUCGACUCUAGAAAACAUG,binding signal,PUM1 PUF domain R4-MRG,2.56 log2 enrichment (interaction score)
same,binding signal,PUM1 PUF domain R4-RYP,5.03 log2 enrichment (interaction score)
same,binding signal,PUM1 PUF domain R3-VRY,4.24 log2 enrichment (interaction score)
same,binding signal,PUM1 PUF domain R8-KWS,3.68 log2 enrichment (interaction score)
same,binding signal,PUM1 PUF domain R5-THL,4.39 log2 enrichment (interaction score)
same,binding signal,PUM1 PUF domain R4-SPG,4.58 log2 enrichment (interaction score)
same,binding signal,PUM1 PUF domain R6-FRV,2.7 log2 enrichment (interaction score)
same,binding signal,PUM1 PUF domain R3-EWA,4.04 log2 enrichment (interaction score)
same,binding signal,PUM1 PUF domain R5-GQC,3.41 log2 enrichment (interaction score)
GGCUAGAACUAGUGGAUCCCCCGGCGCCCGGCGGCUCGAGCCCGGGUAAGUGUAAAUUGUCUGCAUGCCGCCGGGCGCCAUGCCUGCAGGUCGACUCUAGAAAACAUG,binding signal,PUM1 PUF domain R1-GFE,0.52 log2 enrichment (interaction score)
GGCUAGAACUAGUGGAUCCCCCGGCGCCCGGCGGCUCGAGCCCGGGUAAGUGUGAAUAGUCUGCAUGCCGCCGGGCGCCAUGCCUGCAGGUCGACUCUAGAAAACAUG,binding signal,PUM1 PUF domain R5-PHS,2.78 log2 enrichment (interaction score)
GGCUAGAACUAGUGGAUCCCCCGGCGCCCGGCGGCUCGAGCCCGGGUAAGUGUAUAUAGUCUGCAUGCCGCCGGGCGCCAUGCCUGCAGGUCGACUCUAGAAAACAUG,binding signal,PUM1 PUF domain R4-MRG,1.61 log2 enrichment (interaction score)
same,binding signal,PUM1 PUF domain R4-RYP,2.78 log2 enrichment (interaction score)
same,binding signal,PUM1 PUF domain R4-SNQ,4.52 log2 enrichment (interaction score)
same,binding signal,PUM1 PUF domain R4-SPG,3.58 log2 enrichment (interaction score)
